PubChem BioAssay
Activity calls are given as the source filed them. Unless noted, no rule for the calls is given here.

Key:
[1] = anti-His antibody binders, primary screen, artefact control for SMM control protein annotation, biochemical, small-molecule microarray, 635 nm fluorescence (AID 1128); conditions: anti-His Alexa647 antibody binding, higher = more signal;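 also: score merges feature fluorescence with signal-to-noise for each printed compound spot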
[2] = system: Human papillomavirus type 1a E7 protein (residues 1-88); experiment: HPV1a E7 small-molecule binders, primary screen, biochemical, small-molecule microarray, residues 1-88, 635 nm (AID 1129); conditions: small-molecule microarray binding, fluorescence 635 nm; higher = more signal
[3] = biological target: Focal adhesion kinase 1 (Homo sapiens) (UniProt Q05397); experiment: small-molecule microarray binders of FAK, primary screen, biochemical, 635/667 nm fluorescence, BSA, DTT (AID 1130); conditions: PTK2 binding, 635 nm fluorescence, higher = more signal;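 also: composite of spot emission at 667 nm and signal to noise over triplicate slides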
Sequence of Focal adhesion kinase 1 (Homo sapiens) (Q05397 whole entry, looked up): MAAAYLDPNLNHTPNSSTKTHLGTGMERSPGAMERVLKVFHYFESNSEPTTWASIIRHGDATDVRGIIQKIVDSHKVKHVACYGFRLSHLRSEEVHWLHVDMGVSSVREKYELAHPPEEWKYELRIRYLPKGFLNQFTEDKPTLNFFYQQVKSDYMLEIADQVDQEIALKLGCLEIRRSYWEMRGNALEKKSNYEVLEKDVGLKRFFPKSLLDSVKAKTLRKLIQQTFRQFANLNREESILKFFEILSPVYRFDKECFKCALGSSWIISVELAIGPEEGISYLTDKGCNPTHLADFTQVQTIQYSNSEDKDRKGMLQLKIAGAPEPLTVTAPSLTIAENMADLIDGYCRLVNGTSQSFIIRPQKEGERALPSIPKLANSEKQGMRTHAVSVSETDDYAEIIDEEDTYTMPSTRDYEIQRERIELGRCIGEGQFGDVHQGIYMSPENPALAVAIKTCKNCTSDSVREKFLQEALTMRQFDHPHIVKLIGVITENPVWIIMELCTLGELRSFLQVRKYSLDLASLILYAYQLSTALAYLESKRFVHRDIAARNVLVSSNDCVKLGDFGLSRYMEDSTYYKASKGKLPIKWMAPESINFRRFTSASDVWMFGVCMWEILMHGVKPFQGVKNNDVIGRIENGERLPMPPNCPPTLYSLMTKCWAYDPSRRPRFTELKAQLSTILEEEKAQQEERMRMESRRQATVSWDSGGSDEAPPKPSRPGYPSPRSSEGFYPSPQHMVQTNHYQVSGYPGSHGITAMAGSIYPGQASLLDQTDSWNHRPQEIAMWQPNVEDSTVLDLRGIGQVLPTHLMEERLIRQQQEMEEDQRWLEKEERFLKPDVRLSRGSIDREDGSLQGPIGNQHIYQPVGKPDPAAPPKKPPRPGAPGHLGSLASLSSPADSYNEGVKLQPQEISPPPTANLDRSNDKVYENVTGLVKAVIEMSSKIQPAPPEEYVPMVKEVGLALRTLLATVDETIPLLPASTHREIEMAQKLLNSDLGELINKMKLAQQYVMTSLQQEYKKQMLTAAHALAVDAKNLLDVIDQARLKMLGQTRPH

[4] = system: Fibrinogen (Alexa647-labelled); experiment: fibrinogen binders on compound microarrays, profiling panel, artefact control for SMM control-protein annotation, biochemical, small-molecule microarray, 635/667 nm fluorescence (AID 1131); conditions: fibrinogen-A647 binding fluorescence, higher = more signal;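 also: z-score merges 667 nm fluorescence with per-spot signal-to-noise over triplicate slides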
[5] = biological target: Follistatin (Homo sapiens) (UniProt P19883); experiment: follistatin binders on small-molecule microarrays, primary screen, biochemical, small-molecule microarray, 635/667 nm fluorescence (AID 1132); conditions: FST binding, 635 nm fluorescence, higher = more signal
Sequence of Follistatin (Homo sapiens) (P19883 whole entry, looked up): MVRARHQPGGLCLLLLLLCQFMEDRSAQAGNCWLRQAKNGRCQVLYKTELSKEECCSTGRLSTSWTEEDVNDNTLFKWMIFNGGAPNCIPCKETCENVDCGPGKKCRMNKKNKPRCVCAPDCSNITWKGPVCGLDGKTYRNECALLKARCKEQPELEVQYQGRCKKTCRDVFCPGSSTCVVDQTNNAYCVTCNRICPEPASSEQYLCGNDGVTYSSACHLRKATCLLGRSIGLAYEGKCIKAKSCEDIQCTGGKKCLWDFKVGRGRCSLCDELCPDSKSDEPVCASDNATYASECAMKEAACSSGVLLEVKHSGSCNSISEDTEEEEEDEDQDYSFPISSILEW

[6] = biological target: Fibroblast growth factor 2 (Homo sapiens) (UniProt P09038); experiment: FGF2 binders on small-molecule microarrays, primary screen, biochemical, small-molecule microarray, 635/667 nm fluorescence (AID 1133); conditions: small-molecule microarray binding, FGF2, fluorescence 635/667; higher = more signal
Sequence of Fibroblast growth factor 2 (Homo sapiens) (P09038 whole entry, looked up): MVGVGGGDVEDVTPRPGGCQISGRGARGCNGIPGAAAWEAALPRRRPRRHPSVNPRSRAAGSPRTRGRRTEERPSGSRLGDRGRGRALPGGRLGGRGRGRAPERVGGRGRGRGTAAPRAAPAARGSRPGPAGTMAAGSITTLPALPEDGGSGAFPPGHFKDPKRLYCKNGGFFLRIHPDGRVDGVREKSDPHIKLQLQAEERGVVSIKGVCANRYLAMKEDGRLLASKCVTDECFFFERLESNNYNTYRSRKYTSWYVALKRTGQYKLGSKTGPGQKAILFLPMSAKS

[7] = mitochondrial membrane potential change in A549 cells, profiling panel, cell-based, JC-1 fluorescence, basal, 24 h, 100 nL (AID 1138); conditions: higher = more signal;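 also: A549 lung adenocarcinoma cells under basal conditions with no added stimulus; test concentration not given here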
Lefty1 = Lefty1 binders on small-molecule microarrays, primary screen, biochemical, small-molecule microarray, 635/667 nm fluorescence (AID 1139); conditions: small-molecule microarray binding, fluorescence 635/667; higher = more signal
[8] = system: wheat germ agglutinin (Triticum aestivum), Alexa647-labelled; experiment: wheat germ agglutinin binders on compound microarrays, profiling panel, artefact control for SMM control-protein annotation, biochemical, small-molecule microarray, 635/667 nm fluorescence (AID 1140); conditions: WGA-A647 binding, 635 nm fluorescence, higher = more signal;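 also: score merges 667 nm feature emission with signal to noise over triplicate slides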
[9] = biological target: Luciferin 4-monooxygenase (Photinus pyralis) (UniProt P08659); experiment: firefly luciferase enzyme inhibitors, primary screen, biochemical, luminescence, purified enzyme, 2006 set (AID 1141); conditions: SteadyGlo luminescence, 30 min, higher = more signal, called active from +8 up or from −8 down;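 also: cell-free assay with purified firefly luciferase at 100 ng per well in PBS; test concentration not given here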
Sequence of Luciferin 4-monooxygenase (Photinus pyralis) (P08659 whole entry, looked up): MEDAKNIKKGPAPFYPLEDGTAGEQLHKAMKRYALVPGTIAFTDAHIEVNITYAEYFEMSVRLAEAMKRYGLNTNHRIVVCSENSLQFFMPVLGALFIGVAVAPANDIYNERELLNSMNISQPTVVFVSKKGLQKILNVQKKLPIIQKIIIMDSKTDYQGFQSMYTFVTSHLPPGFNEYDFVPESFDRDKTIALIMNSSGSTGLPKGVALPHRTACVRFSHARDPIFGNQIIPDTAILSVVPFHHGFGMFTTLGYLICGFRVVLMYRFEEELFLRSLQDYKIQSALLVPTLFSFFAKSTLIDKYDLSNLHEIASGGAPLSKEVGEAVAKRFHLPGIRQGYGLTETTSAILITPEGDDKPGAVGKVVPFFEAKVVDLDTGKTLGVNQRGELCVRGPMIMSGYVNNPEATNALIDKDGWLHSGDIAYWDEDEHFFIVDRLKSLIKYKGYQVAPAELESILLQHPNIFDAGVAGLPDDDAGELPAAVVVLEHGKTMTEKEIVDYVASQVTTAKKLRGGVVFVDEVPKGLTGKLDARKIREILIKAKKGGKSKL

[10] = system: Wnt5a (protein binding on small-molecule microarray); experiment: Wnt5a binders on small-molecule microarray, primary screen, biophysical, 635/667 nm fluorescence (AID 1142); conditions: 635 nm fluorescence, higher = more signal;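 also: fluorescence read at 667 nm with signal to noise per printed feature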
[11] = cell viability in Huh7 cells, primary screen, cytotoxicity control for HCV replication inhibitor project, CellTiter-Glo luminescence, basal, 48 h (AID 1143); conditions: Huh7 HCV replicon, higher = more signal, called active from +8 up or from −8 down;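 also: Huh7 hepatoma cells carrying a hepatitis C replication reporter with no stimulus; test concentration not given here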
[12] = P. aeruginosa biofilm formation inhibitors, primary screen, PAO1 strain, BacTiter-Glo luminescence, LB-PBS (AID 1144); conditions: 12 h, higher = more signal
[13] = CREB reporter modulators without forskolin, primary screen, cell-based, PC12, CRE-LacZ reporter, unstimulated (AID 1145); conditions: no forskolin, luminescence, 4.5 h, higher = more signal, called active from +8 up or from −8 down
[14] = CREB reporter modulators under forskolin, primary screen, cell-based, PC12, CRE-LacZ reporter, forskolin-stimulated (AID 1146); conditions: luminescence, 4.5 h, higher = more signal, called active from +8 up or from −8 down;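 also: PC12 cells with 6xCRE LacZ reporter stimulated by forskolin 10 µM; beta-galactosidase reporter signal reflecting CREB driven transcription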
[15] = biological target: Streptavidin (Streptomyces avidinii) (UniProt P22629); experiment: streptavidin binders on small-molecule microarray, primary screen, artefact control for SMM compound annotation, biophysical, 635/667 nm fluorescence (AID 1147); conditions: streptavidin binding, higher = more signal;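 also: signal reflects streptavidin binding to arrayed compounds as a control protein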
Sequence of Streptavidin (Streptomyces avidinii) (P22629 whole entry, looked up): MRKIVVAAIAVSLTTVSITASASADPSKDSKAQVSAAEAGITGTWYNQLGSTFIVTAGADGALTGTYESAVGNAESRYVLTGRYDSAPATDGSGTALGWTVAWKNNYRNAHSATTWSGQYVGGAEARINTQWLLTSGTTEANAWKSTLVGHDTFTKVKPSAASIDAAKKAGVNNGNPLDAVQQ

[16] = small-molecule binders of probe aInhba, primary screen, biochemical, small-molecule microarray, 635/667 nm fluorescence (AID 1148); conditions: higher = more signal;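 also: score merges 667nm spot fluorescence with signal-to-noise for antibody binding to printed compounds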
Torsin-1A (Homo sapiens) [17] = biological target: Torsin-1A (Homo sapiens) (UniProt O14656); experiment: torsin A binders from cell lysate, primary screen, small-molecule microarray, wild-type, 635/667 nm (AID 1149); conditions: COS7 hTOR1A-WT lysate, 635 nm fluorescence, higher = more signal
Sequence of Torsin-1A (Homo sapiens) (O14656 whole entry, looked up): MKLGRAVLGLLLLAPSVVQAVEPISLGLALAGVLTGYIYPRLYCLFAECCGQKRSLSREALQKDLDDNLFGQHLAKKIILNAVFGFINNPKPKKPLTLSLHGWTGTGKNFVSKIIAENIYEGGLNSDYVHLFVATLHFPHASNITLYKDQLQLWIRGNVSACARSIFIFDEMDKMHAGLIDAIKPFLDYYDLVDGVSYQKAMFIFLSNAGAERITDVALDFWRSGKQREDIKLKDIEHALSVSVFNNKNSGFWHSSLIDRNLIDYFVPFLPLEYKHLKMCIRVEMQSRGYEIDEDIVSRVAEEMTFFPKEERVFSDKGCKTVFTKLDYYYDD

Torsin-1A (Homo sapiens) [18] = biological target: Torsin-1A (Homo sapiens) (UniProt O14656); experiment: small-molecule binders of mutant TOR1A in lysate, primary screen, cell lysate, small-molecule microarray, COS7 lysate, 635/667 nm fluorescence (AID 1150); conditions: COS7 hTOR1A mutant lysate, 635 nm fluorescence, higher = more signal;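 also: score pools 667 nm emission and signal to noise measuring lysate protein binding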
[19] = system: Sonic hedgehog protein (Shh); experiment: small-molecule binders of Shh protein, primary screen, biochemical, small-molecule microarray, 635/667 nm fluorescence (AID 1151); conditions: small-molecule microarray binding, 635 nm fluorescence; higher = more signal;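 also: Shh protein binding to compounds spotted on small-molecule microarray slides; score combines spot fluorescence intensity with signal-to-noise across triplicate slides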

| SMILES | composite z-score [1] | composite z-score [2] | composite z-score [3] | composite z-score [4] | composite z-score [5] | composite z-score [6] | z-score [7] | composite z-score (Lefty1) | composite z-score [8] | z-score [9] | composite z-score [10] | z-score [11] | z-score [12] | z-score [13] | z-score [14] | composite z-score [15] | composite z-score [16] | composite z-score (Torsin-1A (Homo sapiens) [17]) | composite z-score (Torsin-1A (Homo sapiens) [18]) | composite z-score [19] |
| --- | --- | --- | --- | --- | --- | --- | --- | --- | --- | --- | --- | --- | --- | --- | --- | --- | --- | --- | --- | --- |
| COCCn1c(C(=O)N2CCCC2)cc2c1C[C@H]1CN(C(=O)c3ccccc3)[C@@](Cc3ccccc3)(C(=O)OC)[C@@H]21 | 1.09 | 0.822 | 1.54 | 0.948 | 0.298 | 0.121 | 0.109 | 0.334 | 1.11 | 2.58 (inactive) | 0.576 | -1.01 (inactive) | -0.784 (inactive) | -0.182 (inactive) | -0.034 (inactive) | 0.393 | 0.679 | 0.22 | 1.18 | -0.193 |
| COc1ccccc1CN1C(=O)c2ccccc2[C@@H](C(=O)NCCCN(C)C)[C@@H]1c1ccc(CO)cc1 | 0.802 | 0.232 | -0.492 | -0.741 | 0.104 | 0.303 | 2.1 | 0.409 | 0.131 | 0.731 (inactive) | 0.0968 | -2.77 (inactive) | -1.58 (inactive) | 0.531 (inactive) | -0.744 (inactive) | -0.523 | 0.0028 | -0.236 | -0.0195 | -0.0791 |
| COCCOC(=O)N1C(=O)[C@@]2(c3cc(C#Cc4ccc(OC)cc4)ccc31)[C@H](c1ccc(OCCO)cc1)N1[C@H](c3ccccc3)[C@H](c3ccccc3)OC(=O)[C@H]1[C@@H]2C(=O)N1CCCCCCC1 | -0.252 | 1.2 | 1.4 | 0.636 | 1.36 | 1.24 | -0.625 | 1.36 | 1.01 | -2.14 (inactive) | 0.713 | -3.28 (inactive) | -1.44 (inactive) | 0.891 (inactive) | -0.498 (inactive) | 2.42 | 1.65 | 0.666 | 1.71 | 2.02 |
| O=C1OCCC=C[C@H]2OC34C=CCN(c5ccc(Cl)cc5)C(=O)[C@H]3N(CCO)C(=O)[C@@H]4C12 (stereo not given in full) | -0.656 | -0.574 | -0.732 | -0.262 | -0.367 | -1.14 | -0.0109 | -0.837 | -0.524 | -0.381 (inactive) | -0.524 | 0.373 (inactive) | 0.108 (inactive) | -0.228 (inactive) | -0.256 (inactive) | -1.23 | -0.159 | -1.97 | -0.0899 | -0.524 |
| CCCCN1CC=CC23O[C@@H]4C=CCOC(=O)[C@@H]4[C@H]2C(=O)N(C(CO)C(C)C)[C@@H]3C1=O (stereo not given in full) | -1.13 | -0.663 | -0.813 | -0.328 | 0.389 | 0.126 | 0.406 | -0.12 | -0.708 | -0.606 (inactive) | -0.0661 | 0.233 (inactive) | 0.946 (inactive) | 0.463 (inactive) | 0.547 (inactive) | -0.507 | -0.34 | -0.241 | -0.436 | 0.605 |
| COc1ccccc1CN1C(=O)c2ccccc2[C@](Cc2ccccc2I)(C(=O)NCCCN(C)C)[C@@H]1c1ccc(CO)cc1 | 0.237 | 1.21 | 0.904 | 0.944 | 0.489 | 0.141 | -2.4 | 0.0523 | 0.0618 | -0.644 (inactive) | 0.168 | -5.84 (inactive) | 0.777 (inactive) | 3.31 (inactive) | 5.18 (inactive) | 0.956 | -0.187 | -0.26 | 0.409 | 0.814 |
| COCCOC(=O)N1C(=O)[C@@]2(c3cc(C#CC4(O)CCCCCC4)ccc31)[C@H](c1ccc(OCCO)cc1)N1[C@H](c3ccccc3)[C@H](c3ccccc3)OC(=O)[C@H]1[C@@H]2C(=O)N1CCCCCCC1 | 0.459 | 1.21 | 0.175 | 0.95 | 1.39 | 1.47 | -1.31 | 1.16 | 1.32 | -1.34 (inactive) | 0.539 | -4.81 (inactive) | -0.227 (inactive) | 0.212 (inactive) | -0.325 (inactive) | 1.68 | 1.63 | 1.12 | 1.12 | 2 |
| C=CCC(OC(C)=O)[C@@H]1[C@@H](N(Cc2ccc(-c3ccccc3)cc2)C(=O)c2cccc3ccccc23)c2cc(OCCCO)ccc2N1C(=O)c1ccc2ccccc2c1 (stereo not given in full) | -0.173 | 0.216 | 0.529 | 0.728 | 0.424 | -0.198 | 0.248 | 0.243 | 0.104 | 0.209 (inactive) | 0.0959 | -1.61 (inactive) | 0.41 (inactive) | -0.155 (inactive) | 0.108 (inactive) | 0.144 | 0.0219 | -0.0928 | 0.0249 | 0.156 |
| C=CCC(OC(C)=O)[C@@H]1[C@@H](N(Cc2cc3ccccc3o2)C(=O)Cc2ccc(OC)cc2)c2cc(OCCCO)ccc2N1C(=O)Cc1ccc(OC)cc1 (stereo not given in full) | 0.69 | -0.406 | 0.517 | 0.712 | 0.726 | 0.171 | -0.411 | -0.0035 | 0.67 | 0.244 (inactive) | -0.0737 | -1.17 (inactive) | 0.0258 (inactive) | 0.469 (inactive) | -0.0385 (inactive) | -0.213 | 0.168 | 0.29 | 0.34 | 0.551 |
